Screens as filed in PubChem BioAssay.
D2 PAM-1: Beta-Arrestin HTS for Positive Allosteric Modulators of the Human D2 Dopamine Receptor: Potentiators; DiscoveRx D2 beta-arrestin cells, luminescence, 90 min; 100% = 57 uM dopamine signal; potentiation, % (concentration not given with the values); actives 0.23% (n = 360,000); AID 624464, 2012; in the data active means potentiation above about 50%; inconclusive means mostly about 30% to 49%
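D2 cells co-treated with compound plus 50 nM dopamine (EC20) for 90 min at 37 deg C to detect potentiation. Beta-arrestin recruitment was read as enzyme-fragment luminescence after 1 h at ambient temperature. Full response was set by 57 uM dopamine.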
D2 ag-1: Beta-Arrestin HTS for Positive Allosteric Modulators of the Human D2 Dopamine Receptor: Agonists; D(2) dopamine receptor (Homo sapiens), P14416; DiscoveRx PathHunter D2 beta-arrestin, luminescence, 90 min; 100% = 57 uM dopamine signal; activation, % (concentration not given with the values); actives 0.084% (n = 360,000); AID 624465, 2012; in the data active means activation above about 40%; inconclusive means between about 15% and that limit
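DiscoveRx PathHunter D2 beta-arrestin cells (2,100/well) attached overnight, then compound-stimulated 90 min at 37 C in HBSS/10 mM HEPES/0.1% Tween-20 buffer; beta-galactosidase complementation read by luminescence after 1 h at ambient temperature. Dopamine 57 uM final (EC100) as control.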
D2 antagonist: HTS Assay for Allosteric Antagonists of the Human D2 Dopamine Receptor: Primary Screen for Antagonists; actives 2% (n = 340,000); HEK293 TREx D2 cells, calcium flux, dopamine EC80; inhibition, % at 10 µM; D(2) dopamine receptor (Homo sapiens), P14416; in the data active means inhibition above about 30%; inactive means below that, where a call was filed; further: 0% is about no effect
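Calcium flux kinetic readout in an inducible HEK293 TREx D2 line plated overnight at 30 C. After 180 s compound exposure, an EC80 dopamine challenge follows with another 180 s kinetic read to detect antagonism.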
D2 ag-2: HTS Assay for Allosteric Agonists of the Human D2 Dopamine Receptor: Primary Screen for Agonists; D(2) dopamine receptor (Homo sapiens), P14416; HEK293 T-REx D2 cells, calcium flux agonist mode; activation, % at 2 µM; actives 0.53% (n = 340,000); AID 485358, 2010;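 active means activation over 3 SD above normal in the single-dose calcium agonist read, cut at about 30% in these data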; further: 0% is about no effect
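HEK293 Trex D2 cells, tetracycline-induced, o/n 30 C 5% CO2; no-wash Ca dye, RT 30–90 min; 10-cycle baseline, 23 nl cpd added, kinetic Ca read 180 s; agonist hits = positive Ca response.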
D2 PAM-2: HTS Assay for Positive Allosteric Modulators of the Human D2 Dopamine Receptor: Primary Screen for Potentiators. actives 0.34% (n = 340,000). HEK293 T-REx D2, calcium flux, EC20 dopamine potentiation. potentiation, % at 10 µM;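 active means potentiation over 3 SD above the plate norm, cut at about 30% in these data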; further: 0% is about no effect
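Potentiation of an EC20 dopamine calcium response measured kinetically over 180 s, after a preceding 180 s compound-only read flagging agonists. Cells: inducible Hek293 Trex D2 line, 4000/well, cultured overnight at 30 C before dye loading.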
D3 arrestin ag: qHTS of D3 Dopamine Receptor Agonist: D3 Dopamine Receptor B-arrestin Agonist Confirmatory Assay; shares compounds with D2 ag-2; DiscoveRx D3 beta-arrestin cells, luminescence, 90 min; Potency, µM (titrated, usually from 76.9 µM), without a hit: top-dose activation, hits mostly activators; actives 4% (n = 2,300); AID 720506, 2013;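 further: potency means the concentration at half of the fitted maximal effect; 100% = dopamine control response; nearly all actives have a fitted effect of over 70% in size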
Target sequence (P35462 whole entry, looked up): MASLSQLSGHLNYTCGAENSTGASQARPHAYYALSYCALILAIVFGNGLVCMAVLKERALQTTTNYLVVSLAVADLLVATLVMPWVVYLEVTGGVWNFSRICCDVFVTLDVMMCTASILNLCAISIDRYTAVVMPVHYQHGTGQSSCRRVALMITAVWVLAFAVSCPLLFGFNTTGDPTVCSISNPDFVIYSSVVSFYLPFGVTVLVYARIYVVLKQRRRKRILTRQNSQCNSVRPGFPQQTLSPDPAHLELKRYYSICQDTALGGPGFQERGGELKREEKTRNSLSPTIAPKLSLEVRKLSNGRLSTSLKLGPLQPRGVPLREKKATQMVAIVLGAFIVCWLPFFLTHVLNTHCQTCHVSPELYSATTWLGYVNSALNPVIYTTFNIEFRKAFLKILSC
D2 ag-3: qHTS of D3 Dopamine Receptor Agonist: D2 Dopamine Receptor B-arrestin Agonist Counterscreen. AID 720507, 2013. DiscoveRx PathHunter D2 beta-arrestin, luminescence, 90 min; response scale: percent relative to full dopamine signal. actives 5.9% (n = 2,300). shares compounds with D2 ag-2. Potency, µM (doses to about 76.9 µM), without a hit: at the highest dose activation, actives largely listed as activators; further: potency means the concentration at half of the fitted maximal effect; % of control where 0% means no effect; nearly all actives have a fitted effect of over 70% in size
Starred values were filed as active, the others as inactive; ? = inconclusive; nt = not tested or not shown; ! = repeats disagree. Rows were chosen to be rich in hits. Some 2.4% of all compounds tested hit in one or more screens of this group. Unless noted, the call rests on the fitted dose curve; in most records, active means well fitted activation curve with a large enough effect; inconclusive means small, poorly fitted or top-dose-only effect; inactive means flat fitted curve, though single readings scatter.

SMILES	D2 PAM-1	D2 ag-1	D2 antagonist	D2 ag-2	D2 PAM-2	D3 arrestin ag	D2 ag-3
CCC(=NCc1ccco1)c1c(O)n(-c2ccccc2C)c(=O)[nH]c1=O	-5	-1	-9	0	-9	-11%	-6%
COC(=O)C1=C(c2c(C)noc2C)C[C@@H]2CC[C@H]1N2C(=O)NC(C)C	-3	-1	42*	0	-1	-7%	-1%
CC(=O)N1CCC(N2CCCC(C(=O)c3cccc(Cl)c3)C2)CC1 (centres undefined)	55*	58*	78*	84*	-12	?	?
CC(C)C[C@H]1C(=O)N2CCC[C@H]2[C@]2(O)O[C@](NC(=O)[C@@H]3C=C4c5cccc6[nH]cc(c56)C[C@H]4N(C)C3)(C(C)C)C(=O)N12	?	106*	72*	76*	-20	?	1µM*
CCCc1nc(SC)ncc1C(=O)Nc1ccc(Cl)cc1C(=O)c1ccccc1	nt	nt	nt	-1	nt	nt	nt
CN1C(=O)/C(=C\c2ccc(N3CCCCC3)o2)C(=O)NC1=S	-6	-5	5	33*	5	-34%	-6%
CCOc1ccc2nc(NC(=O)c3cccn(Cc4ccc(Cl)cc4)c3=O)sc2c1	nt	nt	nt	nt	14	nt	nt
CC[C@@H](CO)NC(=O)[C@@H]1C=C2c3cccc4c3c(cn4C)C[C@H]2N(C)C1	-21	14	47*	54*!	-18	?	27%
CCCCCCCCCOc1ccc2[nH]cc(CCN)c2c1	nt	nt	13	2	-18	nt	nt
CN1C[C@H](CO)C[C@@H]2c3cccc4[nH]cc(c34)C[C@H]21	53*	?	96*	84*	-33	?	?
CC(C)(C)c1ccc(OCC(=O)Nc2ccc(Cl)cc2C(=O)c2ccccc2)cc1	nt	nt	nt	0	2	nt	nt
CCCN1CCO[C@@H]2c3cc(O)ccc3OC[C@H]21	97*	83*	72*	68*	-13	0.045µM*	0.071µM*
CCCCn1c(N)c(C(=O)OCCOC)c2nc3ccccc3nc21	4	-2	nt	nt	nt	nt	nt
CCN(CC)C(=O)N[C@H]1C[C@@H]2c3cccc4[nH]cc(c34)C[C@H]2N(C)C1	13	?	83*	83*	-28	?	0.002µM*
CCC(CO)NC(=O)C1C=C2c3cccc4[nH]cc(c34)CC2N(C)C1 (centres undefined)	?	114*	81*	84*	-19	2.8µM*	7.1µM*
Cc1cccc(NC(=O)Cn2cc(C(=O)c3ccccc3)c3ccccc32)c1C	nt	nt	nt	1	-4	nt	nt
Cc1ccc(-n2c(/C=C/c3ccccc3)nc3ccccc3c2=O)cc1C	nt	nt	nt	1	-13	nt	nt
CC(=O)OC1(c2ccccc2)CCN(C2CCCCC2)CC1C (centres undefined)	-3	8	53*	67*	-20	12%	18%
COc1ccccc1N1CCN(Cc2ccccc2)CC1	-67	2	97*	31*	-19	-10%	-2%
NNC(N)=O	-4	-5	31*	0	2	-20%	-3%
CCCC1=Nc2cc(C(=O)NCCCN(CC)CC)ccc2Sc2ccccc21	nt	nt	nt	1	-13	nt	nt
Cc1ccc(OCC(=O)N2CCN(Cc3ccc(F)cc3)CC2)cc1	nt	nt	nt	-2	-16	nt	nt
Cc1cccc(N2C(=O)NC(=O)/C(=C\C=C\c3ccco3)C2=O)c1	-9	1	14	10	3	-25%	-4%
Cc1cccc(C2CC(=O)Oc3c2c(=O)oc2ccccc32)c1 (centres undefined)	nt	nt	nt	nt	0	nt	nt
COc1ccccc1N1CCN(Cc2ccc(Br)s2)CC1	-4	1	85*	61*	-23	-8%	8%
SMILES	D2 PAM-1	D2 ag-1	D2 antagonist	D2 ag-2	D2 PAM-2	D3 arrestin ag	D2 ag-3
CC(=O)O[C@H]1[C@H]2O[C@]23[C@@H]2CC[C@]4(O)C[C@@H](O)CC[C@]4(C)C2CC[C@]3(C)[C@H]1c1ccc(=O)oc1 (some centres undefined)	5	0	-7	1	-6	-4%	-4%
COc1ccc(OCC(=O)N2CCN(Cc3ccc4c(c3)OCO4)CC2)cc1	-18	-1	-6	0	6	nt	nt
CCOc1ccc(CN(CCc2ccc3c(c2)OCO3)Cc2cccc(C)c2)cc1	nt	nt	nt	nt	-23	nt	nt
Cc1ccc(-c2nc(CN3C(=O)CN=C(c4ccccc4Cl)c4cc(Cl)ccc43)c(C)o2)cc1	nt	nt	nt	3	2	nt	nt
CCC(=O)N1CC(=O)Nc2ccc(C)cc2C1c1ccc(F)cc1 (centres undefined)	nt	nt	nt	-1	13	nt	nt
O=[N+]([O-])c1ccccc1CN1CC=C(c2ccc(F)cc2)CC1	-6	-5	18	0	-1	nt	nt
CC(=O)c1cccc(OCC(O)CN2CC=C(c3ccccc3)CC2)c1 (centres undefined)	51*	42*	80*	79*	-29	?	?
